{"source": "PubChem BioAssay AID841", "about": "(Emory University Molecular Libraries Screening Center, 2007)", "note": "Screen size: about 140,000 compounds; about 2,100 (1.5%) were called active. No stated cut-off is given here; in the data, active means protection mostly above about 24% (no sharp cut-off); inactive means mostly below about 26%. This excerpt belongs to a sample that is enriched for actives.", "data": [{"experiment": "compounds protecting cells from measles virus cytopathic effect, primary screen, measles RdRp inhibitor project, single point, MLSMR library, absorbance (AID 841)", "details": "Measles virus-infected cells, CPE protection, at 4 µM, hits give high values", "values": [{"smiles": "COc1ccc(-c2csc(NC(=O)COC(=O)c3ccc(Br)o3)n2)cc1", "protection (pct of control)": "7.27% (inactive)"}, {"smiles": "COc1ccccc1Nc1ncnc2c1oc1ccccc12", "protection (pct of control)": "44.3% (active)"}, {"smiles": "COCc1c(C(=O)N/N=C/C2CC=CCC2)nnn1-c1nonc1N", "note": "(stereo not drawn)", "protection (pct of control)": "5.58% (inactive)"}, {"smiles": "CNC(=S)N1CCN(c2ccccn2)CC1", "protection (pct of control)": "3.85% (inactive)"}, {"smiles": "CCOc1ccc(Nc2nc(Cc3nnc(SCC(=O)c4ccc(C)cc4)o3)cs2)cc1", "protection (pct of control)": "31.3% (active)"}, {"smiles": "CCOc1ccc(Nc2nc(Cc3nnc(SCC(=O)NC4CCCC4)n3C)cs2)cc1", "protection (pct of control)": "4.14% (inactive)"}, {"smiles": "Cc1c(C(=O)N2CCOCC2)[nH]c2ccc(OCc3ccccc3)cc12", "protection (pct of control)": "11.5% (inactive)"}, {"smiles": "Cc1nn(Cc2ccc(F)cc2)c(C)c1NC(=O)c1cccnc1Cl", "protection (pct of control)": "10.5% (inactive)"}, {"smiles": "COc1ccc(CCNC(=O)C2CCN(c3nn4c(=O)cc(C)nc4s3)CC2)cc1OC", "protection (pct of control)": "0.06% (inactive)"}, {"smiles": "Cc1nnc(SCC(=O)N/N=C/c2cn(-c3ccccc3)nc2-c2ccc(F)cc2)n1-c1ccccc1", "protection (pct of control)": "50.4% (active)"}, {"smiles": "CCOC(=O)NCc1ccc2c(c1)OCO2", "protection (pct of control)": "22% (inactive)"}, {"smiles": "CCOC(=O)C1CCN(C(=O)/C=C/c2cc(OC)c(OC)c(OC)c2)CC1", "protection (pct of control)": "18% (inactive)"}, {"smiles": "COc1ccc2c(c1)cc1n2CCN=C1NN", "protection (pct of control)": "25.1% (active)"}, {"smiles": "COC(=O)c1ccccc1NC(=O)CSc1nnnn1C", "protection (pct of control)": "30.8% (inactive)"}, {"smiles": "CCOC(=O)Cc1csc(SCC(=O)NC(C)C23CC4CC(CC(C4)C2)C3)n1", "note": "(stereo not drawn)", "protection (pct of control)": "4.07% (inactive)"}, {"smiles": "CCOc1ccc(-c2n[nH]c(=S)n2/N=C/c2cc3c(cc2[N+](=O)[O-])OCO3)cc1", "protection (pct of control)": "2.01% (inactive)"}, {"smiles": "CCC(=O)Nc1c(S(=O)(=O)c2ccccc2)c2nc3ccccc3nc2n1Cc1ccccc1", "protection (pct of control)": "8.35% (inactive)"}, {"smiles": "COc1cc(Cl)c(C)cc1NC(=O)CSc1nnc(-c2cccnc2)n1Cc1ccco1", "protection (pct of control)": "6.16% (inactive)"}, {"smiles": "COc1ccc(Cl)cc1C(=O)NCC#N", "protection (pct of control)": "16.7% (inactive)"}, {"smiles": "FC(F)(F)c1nnc2ccc(N3CCN(c4ccccc4)CC3)nn12", "protection (pct of control)": "1.66% (inactive)"}, {"smiles": "CCC(=O)N1c2ccc(S(=O)(=O)CCC(=O)N3CCN(c4ccccc4)CC3)cc2CC1C", "note": "(stereo not drawn)", "protection (pct of control)": "8.07% (inactive)"}, {"smiles": "O=C(CN1CCOCC1)N1CCCc2c1c(=O)oc1ccc(OCc3ccccc3)cc21", "protection (pct of control)": "20.5% (active)"}, {"smiles": "COc1ccccc1CC(=O)Nc1ccc([N+](=O)[O-])cc1OC", "protection (pct of control)": "14.5% (inactive)"}, {"smiles": "COC(=O)[C@H](Cc1ccccc1)NC(=O)[C@@H]1C[C@H]1[C@@H](NC(=O)OCc1ccccc1)c1ccccc1", "protection (pct of control)": "49.5% (active)"}, {"smiles": "O=S(=O)(c1ccc(F)cc1)N1CCN(C(=S)NCc2ccco2)CC1", "protection (pct of control)": "18.5% (inactive)"}, {"smiles": "COc1ccc(C)cc1NC(=O)CCC(=O)Nc1nnc(C(F)(F)F)s1", "protection (pct of control)": "11.8% (inactive)"}, {"smiles": "CC(=O)c1ccc(N2CCN(C(=O)c3ccc4nc[nH]c4c3)CC2)cc1", "protection (pct of control)": "20.3% (inactive)"}, {"smiles": "Cc1ccc2[nH]c(C(=O)O)c(NC(=O)c3ccccc3[N+](=O)[O-])c2c1", "protection (pct of control)": "14.1% (inactive)"}]}]}
